L3MBTL1 inh – L3MBTL1 (human) inhibition; Potency, µM (series often up to 57.1 µM), for the others: at the top dose activity, negative = inhibition, most hits filed as inhibitors; Q9Y468; AID 485360; AlphaScreen L3MBTL1–H3K9me1 peptide binding; 0.66% of 230,000 active; note: potency is the fitted concentration of half-maximal effect; % is set by controls: 0 for no effect and ±100 for the full control effect; nearly all actives have a fitted effect of over 60% in size
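Displacement of a biotinylated histone H3(1-15) peptide monomethylated at Lys9 (75 nM) from L3MBTL1 (50 nM) was measured by AlphaScreen after a 30 min room-temperature compound incubation; cefsulodin titration served as intraplate control.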
PI5P4Ka inh – blocks human PI5P4K alpha kinase activity. P48426. PI5P4Kalpha enzyme, ADP-Glo luminescence, 60 min; stronger effect = lower value. max response, %. 1.2% of 330,000 active; active = max response of -50% or lower; inconclusive = between -30% and -50%; inactive = -30% or higher; note: value at the top dose of about 77 µM; % is set by controls: 0 for no effect and ±100 for the full control effect
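Reactions run in 0.038 M HEPES pH 7.4, 0.28 mM EGTA, 0.1% CHAPS and 5% DMSO, with PI5P4Kalpha, substrate, compound and 5 microM ATP final, one hour at room temperature. Readout is ADP-Glo luminescence.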
HP1b binding inh – HP1-beta chromodomain-methylated histone interaction inhibition | P83916 | Potency, µM (titrated, usually from 114 µM), without a hit: at the top dose activity change, negative = inhibition, most hits filed as inhibitors | AlphaScreen HP1-beta / biotin-H3K9me3 peptide binding | 0.56% of 390,000 active; note: potency is the fitted concentration of half-maximal effect; nearly all actives have a fitted effect of over 70% in size
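Compound inhibition of the preformed complex between 50 nM HP1-beta and 50 nM biotinylated H3K9me3 peptide was read by AlphaScreen. Buffer was PBS pH 7.4 with 0.01% Tween-20. Incubations ran 30 min at room temperature, with 10 ug/mL donor/acceptor beads.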
BAZ2B block – inhibitors of human BAZ2B bromodomain. Q9UIF8. 4.4% of 360,000 active. Potency, µM (series often up to 114 µM), inactives show at the highest dose activity change, negative = inhibition, usual class: inhibitors. AlphaScreen BAZ2B-H3K14Ac peptide displacement. AID 504333; note: potency is the fitted concentration of half-maximal effect; % is set by controls: 0 for no effect and ±100 for the full control effect; nearly all actives have a fitted effect of over 60% in size
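Protein-peptide AlphaScreen: BAZ2B 50 nM, b-H3K14Ac 50 nM, 1x PBS pH 7.4 + 0.01% Tween-20. Preincubation 30 min RT; cpd 30 min RT (top 110 uM); beads 20 min RT, light-protected.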
JMJD2A Tudor inh – JMJD2A Tudor domain (human) inhibition | 4.4% of 390,000 active | O75164 | AlphaScreen JMJD2A-Tudor / H3K4me3 peptide binding | Potency, µM (highest dose often 114 µM), for the others: at the highest dose activity change, negative = inhibition, actives largely listed as inhibitors | AID 504339; note: potency is the fitted concentration of half-maximal effect; % is set by controls: 0 for no effect and ±100 for the full control effect; nearly all actives have a fitted effect of over 50% in size
KDM4E inh – JMJD2E (human) inhibition. JMJD2E catalytic domain, FDH-coupled NADH fluorescence (FDH is formaldehyde dehydrogenase). 1.6% of 230,000 active. B2RXH2. Potency, µM (top dose mostly 57.1 µM), for the others: at the highest dose activity change, negative = inhibition, hits mostly inhibitors; active = well fitted inhibition curve with a large enough effect, not every such curve was filed as active; inconclusive = small, poorly fitted or top-dose-only effect, or another doubt; inactive = no such curve, though single readings can be large or run the other way;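 note: potency is the fitted concentration of half-maximal effect; 0% = wells with enzyme and -100% = buffer wells without enzyme; nearly all actives have a fitted effect of over 50% in size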
* marks the source's active call; other numbers are inactive results; ? = inconclusive; nt = no result given; ! = a repeat was not active; [ ] = another dose, or the depositor's remark. Hits are enriched below; roughly 5.7% of the tested compounds scored in any of these assays. Unless noted, calls come from the whole dose curve; as a rule, active = well fitted inhibition curve with a large enough effect; inconclusive = small, poorly fitted or top-dose-only effect; inactive = no such curve, though single readings can be large or run the other way.

SMILES | L3MBTL1 inh | PI5P4Ka inh | HP1b binding inh | BAZ2B block | JMJD2A Tudor inh | KDM4E inh
Cc1ccccc1CN1CCN(C(=O)Cc2ccccc2)CC1 | 0% | -1 | 22µM* | 25µM* | 11µM* | ?
O=c1[nH]c(=S)n(Cc2ccc(F)cc2)c(O)c1C=NCCCn1ccnc1 | -17% | 2 | 14% | -26% | -21% | 11%
O=C(Cc1ccc(Cl)c(Cl)c1)N1CCCC[C@H]1CN1CCCC1 | nt | nt | nt | nt | nt | -9%
COc1ccc(-n2c(/C=C3\C(=O)Nc4ccccc43)nc3ccccc3c2=O)cc1 | nt | 2 | -1% | 2% | 1% | -4%
C#CCN1C(C)=C(C(=O)CCO)[C@@H](c2cccc(-n3oo3)c2)C(C(=O)OC)=C1C | nt | nt | nt | nt | nt | -3%
Cc1cc(/C=C2\C(=O)NC(=O)N(c3ccccc3)C2=O)c(C)n1-c1ccc(C(=O)O)c(Cl)c1 | ? | ? | 5% | ? | -26% | nt
S=c1[nH]nc(-c2cccs2)n1C1CCCCC1 | 44% | -5 | 10% | -4% | 6.3µM* | ?
CCCCC/C=C\C/C=C\C/C=C\C/C=C\CCCC(=O)N[C@H](C)CO | nt | nt | nt | nt | nt | 1%
CCCOP(=O)(OCCC)C(Nc1ccc(C(C)C)cc1)c1ccc([N+](=O)[O-])cc1 (stereo unspecified) | -18% | nt | -23% | 56µM* | ? | 11%
O=[N+]([O-])c1cccc(CN2CCN(Cc3ccc(Br)cc3)CC2)c1 | -19% | -11 | ? | 20µM* | 20µM* | 25µM*
CN1CCN(CC#CCOc2ccc(Cl)cc2)CC1 | -6% | -2 | ? | 40µM* | 7.9µM* | nt
c1ccc(CCCN2CCN(CCOC(c3ccccc3)c3ccccc3)CC2)cc1 | nt | -5 | 4% | nt | 56µM* | -10%
CN1CC(C(=O)c2ccc(Cl)cc2)C(c2ccc(N(C)C)cc2)C1 (stereo unspecified) | ? | 4 | -36% | 35µM* | 50µM* | 6%
Clc1ccccc1N1CCN(Cc2ccc3c(c2)OCO3)CC1 | -8% | 1 | ? | 79µM* | 28µM* | nt
O=C1NC(=S)NC(=O)C1=Cc1c(Cl)cccc1Cl | nt | ? | 4%[57 µM] | nt | -12% | nt
CN1CCC23CCCC[C@H]2C1Cc1ccc(O)cc13 (stereo partly specified) | nt | nt | nt | nt | nt | -2%
CCCN1CCc2cc(O)cc3c2[C@H]1Cc1ccc(O)c(O)c1-3 | nt | ? | 11µM* | nt | 13µM* | nt
O=c1[nH]c(=S)n(-c2ccccc2)c(O)c1C=NCc1ccccn1 | -13% | -2 | 39% | -18% | -30% | -8%
c1cncc(CNC2=NCCCCC2)c1 | -8% | nt | 4% | 79µM* | -12% | 2%
O=C1c2cccc3cc([N+](=O)[O-])cc(c23)C(=O)N1c1ccccc1O | -2% | -1 | 23% | ? | -9%[11.4 µM] | -4%
CN(C(=O)Cc1ccc(Cl)c(Cl)c1)[C@@H](CN1CCCC1)c1cccc(OCC(=O)O)c1 | nt | nt | nt | nt | nt | -2%
CC1(C)OC(c2ccccc2)=C/C(=C/C=C2C(=O)NC(=S)NC2=O)O1 | ? | ? | 11µM* | 10µM* | ? | -9%
COc1ccc(OC)c(CCNCc2c(C(=O)O)c(C)n(Cc3ccc(F)cc3Cl)c2C)c1 | nt | nt | 16% | 50µM* | ? | nt
O=C(CCC(=O)N1CCOc2ccc(Cl)cc21)N1CCC2(CC1)OCCO2 | nt | 0 | 46% | 4% | -12% | nt
COc1cc2c(cc1OC)-c1c(OC)c(OC)c(OC)c3ccnc(c13)C2=O | -6% | 0 | -1% | 28µM* | ? | -7%
SMILES | L3MBTL1 inh | PI5P4Ka inh | HP1b binding inh | BAZ2B block | JMJD2A Tudor inh | KDM4E inh
N[C@H](Cn1ccc(=O)c(O)c1)C(=O)O | nt | nt | nt | nt | nt | 5%
Cn1cccc1/C=C1/C(=O)NC(=O)N(Cc2ccc(F)cc2)C1=O | nt | -65* | 10% | 45µM* | -32% | -11%
C#CCOCCOCCOCCNc1nc(N2CCN(C(=O)CCCCCCCCCCNC(=O)[C@H]([C@@H](C)CC)n3cc(CCCCN=C(N)N)nn3)CC2)nc(N2CCN(C(=O)CCCCCCCCCCNC(=O)[C@H](CO)n3cc(CCCCCN)nn3)CC2)n1 | -9% | ? | ? | 50µM* | 56µM* | nt
C=CCn1c(O)c(/C(C)=N/NC(=S)Nc2ccccc2)c(=O)[nH]c1=O | nt | -64* | 6% | -3% | ? | ?
CNC1[C@@H](O)C(OC2C(N)C[C@H](N)[C@@H](O[C@@H]3OC(C(C)O)C(O)C(O)C3N)C2O)OC[C@]1(C)O (stereo partly specified) | nt | nt | nt | nt | nt | -4%
Cc1ccc(Cn2c(SCc3ccc(C(=O)NC4CCCC4)cc3)nc3ccncc32)cc1 | nt | nt | 53% | -2% | -10% | nt
C[C@]12Cc3cn4c(nc3C=C1CCC1C2CC[C@@]2(C)[C@H]1CC[C@@]2(O)C#N)nc1ccccc14 (stereo partly specified) | nt | nt | nt | nt | nt | -18%
O=C(O)c1nn(Cc2ccc(Cl)c(Cl)c2)c2ccccc12 | nt | nt | nt | nt | nt | 7%
Cn1ncnc2c(=O)n(C)c(=O)nc1-2 | -19% | 0 | 62% | 8% | -4% | 4µM*
C=CCN1C(=O)NC(=O)/C(=C/c2cccn2C)C1=O | -20% | ? | 17% | 1%[57.1 µM] | -17% | 5%
Cn1c(O)c(C(=N)COc2ccccc2)c(=O)n(C)c1=O | 4% | nt | 21% | 6% | -7% | 5%
Cc1ccccc1N1C(=O)/C(=C/c2ccco2)C(=O)NC1=S | nt | nt | nt | 1.1µM* | nt | nt
COc1cc(OC)c(/C=C2\C(=O)Nc3ccccc32)c(OC)c1 | ? | 5 | ? | 45µM* | 56µM* | nt
CCn1cc(C(=O)N[C@@H](C)C(=O)OC)c(=O)c2cc3c(cc21)OCO3 | nt | 4 | 48% | 3% | -2% | nt
CN(C)c1ccc(C=C2C(=O)NC(=O)NC2=O)cc1[N+](=O)[O-] | -10% | ? | 11% | nt | -14%[11.4 µM] | 2%
O=C1NC(=O)C(=Cc2coc3ccccc3c2=O)C(=O)N1 | nt | -77* | -2% | nt | -22% | 20µM*
COc1ccccc1-c1n[nH]c(=S)n1Cc1ccco1 | -3% | nt | nt | ? | nt | -13%
C=CCN1C[C@H](C)N([C@H](c2ccc(C(=O)N(CC)CC)cc2)c2cccc(O)c2)C[C@H]1C | nt | nt | nt | nt | nt | 8%
C[N+]1(C)C2CCC1CC(OC(=O)C(CO)c1ccccc1)C2 (stereo unspecified) | nt | 2 | 38% | -4% | ? | 10µM*!
CN1CCN(Cc2c(F)cccc2Cl)CC1 | -7% | -2 | ? | 63µM* | 10µM* | nt
[N-]=[N+]=CC(=O)OC[C@H](N)C(=O)O | 7% | -2 | 29% | 4% | 32µM* | 5%

Assay outcomes: PubChem, National Center for Advancing Translational Sciences (NCATS)
